The results in this text go back to PubChem BioAssay (NCATS).

Test [1] is described as follows: AP1 Signaling Pathway (AID 357).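 Also: ME-180 reporter cells stimulated with EGF at its EC50 level; % is scaled to controls: 0 for no effect and ±100 for the full control effect.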 As to conditions: ME-180 AP-1-bla reporter, EGF-induced, beta-lactamase ratio, 5 h; at 17.2 µM (top of the series) unless noted. In a few lines:
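A ratiometric CCF4 readout (405 nm excitation; 460 and 530 nm emission) quantified AP-1-driven beta-lactamase in ME-180 cells after 5 h with compound and EC50 EGF; AC50 values were derived for activators and inhibitors.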

The nature of test [2]: NFAT Signaling Pathway (AID 444).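 Also: carbachol stimulus at about its EC50 of 1 µM final; % is scaled to controls: 0 for no effect and ±100 for the full control effect.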 As to conditions: Jurkat NFAT-bla M1, carbachol, beta-lactamase ratio, 5 h; at 17.2 µM (top of the series) unless noted. In short, it runs like this: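 Read-out: CCF4 FRET ratio (460 nm/530 nm) after 1 h RT dye loading, used for %activity and AC50 from titration series. Cells: Jurkat NFAT-β-lactamase/M1 line, treated with compound plus 1 uM carbachol for 5 h, 37 °C.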

Test [3] can be described thus: Stat Signaling Pathway (AID 446).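 Also: ME-180 cervical cancer cells given 40 pM IL-6 alongside compound; SIE-controlled beta-lactamase reporter measured as 460/530 nm FRET emission ratio; % is scaled to controls: 0 for no effect and ±100 for the full control effect.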 As to conditions: ME-180 (cervical carcinoma) SIE beta-lactamase reporter, IL-6 stimulated, 5 h; at 17.2 µM (top of the series) unless noted. In a few lines:
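Emission at 460 and 530 nm (excitation 405 nm) reports SIE-controlled beta-lactamase in ME-180 cells. Cells received compound with 40 pM IL-6 for 5 hrs at 37 C; data scaled between 300 pM IL-6 and 125 nM JAK-inhibitor controls.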

In test [4] the target is Glucocorticoid receptor (Homo sapiens) (UniProt P04150). As to the kind of experiment: GR-GFP Redistribution (AID 450;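 active = compounds whose dose series gives a full or clear partial fitted curve of increased nuclear translocation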; also: potency is read from the fitted curve at half-maximal effect).

SMILES strings stand for the structures. A number with no mark means an inactive call. Results filed as inconclusive are left out. The source made the active and inactive calls. Unless noted, calls follow the shape of the dose curve; as a rule, active = well fitted curve in either direction with a large enough effect (not every such curve was filed as active); inconclusive = small, poorly fitted or top-dose-only effect, or another doubt; inactive = flat fitted curve, though single readings scatter.

Sequence of Glucocorticoid receptor (Homo sapiens) (P04150 whole entry, looked up): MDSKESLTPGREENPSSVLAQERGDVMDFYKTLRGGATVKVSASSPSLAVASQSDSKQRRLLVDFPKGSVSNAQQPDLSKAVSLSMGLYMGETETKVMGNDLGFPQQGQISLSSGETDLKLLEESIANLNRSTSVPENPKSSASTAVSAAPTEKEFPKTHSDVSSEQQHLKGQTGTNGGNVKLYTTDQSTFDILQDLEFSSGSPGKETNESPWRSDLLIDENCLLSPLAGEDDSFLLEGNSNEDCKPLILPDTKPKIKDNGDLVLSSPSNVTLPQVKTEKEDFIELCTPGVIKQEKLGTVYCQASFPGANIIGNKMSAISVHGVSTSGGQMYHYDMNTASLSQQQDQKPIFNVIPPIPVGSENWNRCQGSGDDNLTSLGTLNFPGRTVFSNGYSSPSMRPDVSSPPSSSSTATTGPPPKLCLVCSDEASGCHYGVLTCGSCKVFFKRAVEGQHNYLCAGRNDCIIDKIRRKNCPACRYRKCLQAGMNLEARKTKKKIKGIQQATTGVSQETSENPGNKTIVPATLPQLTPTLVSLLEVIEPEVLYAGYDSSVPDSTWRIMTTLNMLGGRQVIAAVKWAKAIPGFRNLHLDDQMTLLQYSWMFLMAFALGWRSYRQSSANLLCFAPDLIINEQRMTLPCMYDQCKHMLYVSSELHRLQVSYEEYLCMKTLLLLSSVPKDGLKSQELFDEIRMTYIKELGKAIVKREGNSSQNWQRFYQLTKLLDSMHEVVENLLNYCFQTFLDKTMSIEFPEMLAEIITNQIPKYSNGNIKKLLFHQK

As to `CCOc1ccc(C2CC(c3ccccc3)Nc3nc(N)nn32)cc1` (stereo unspecified), the activity change, negative = inhibition is -4.28% in test [1] and 6.92% in test [2]. Besides, the activity, negative = inhibition in test [3] is -1.31%. For the same compound, in test [4], the Potency is greater than 20.6 µM.
In the same order, the values of `Cc1ccc(Cn2ncc3c(N4CCOCC4)ncnc32)cc1` are -2.95%, 19.3%, 3.94% and greater than 20.6 µM.
In the same order, the values of `CCOC(=O)c1[nH]c2ccc(C)cc2c1N=CN(CC)CC` are 7.82%, -21.2%, 10.4% and greater than 20.6 µM.
The corresponding values for `Nc1nonc1-c1noc(N2CCOCC2)n1` are 4.65%, -8.54%, -2.07% and greater than 20.6 µM.
In the case of `Cn1nnnc1-c1cc(Br)ccc1NC(=O)c1ccccc1`, the activity change, negative = inhibition in test [1] was 28.6%; in test [2], -1.05%. Further, the activity, negative = inhibition in test [3] is 24.3%. In addition, the Potency in test [4] was greater than 20.6 µM.
The corresponding values for `CCN(CC)CCOC(=O)C1(c2ccc(OC)c(OC)c2)CCCC1` are 10.4%, -82.2% (active), 11% and greater than 20.6 µM.
Turning to `Cc1ccc(C(=O)C2=C(O)C(=O)N(c3ncccn3)C2c2cccc(Cl)c2)o1` (stereo unspecified), the values for the activity change, negative = inhibition in test [1] and in test [2] were -1.15% and 24.9%, respectively. The activity, negative = inhibition in test [3] was -7.64%. Also, the Potency in test [4] is greater than 20.6 µM.
In the same order, the values of `CCOC(=O)C1(C(=O)OCC)C(c2ccccc2)CC(O)N1C(C)=O` (stereo unspecified) are 5.72%, 2.25%, -1.29% and greater than 20.6 µM.
The corresponding values for `C=CCNc1nc(C)nc(OC)n1` are 8.25%, 13.9%, 4.41% and greater than 20.6 µM.
The corresponding values for `CN(C)CCNc1nc(-c2ccco2)c2c(c1C#N)CC(C)(C)OC2` are 9.95%, -23%, 12.9% and greater than 20.6 µM.
For `COc1ccc(C(CC(=O)N2CCOCC2)C(C)C)cc1` (stereo unspecified), the activity change, negative = inhibition in test [1] is 8.67%; in test [2], 3.99%. Besides, in test [3], the activity, negative = inhibition was -3.69%. In addition, in test [4], the Potency is greater than 20.6 µM.
For the compound `Cc1ccc(-n2ncc3c(N4CCCC4)ncnc32)c(C)c1`, the activity change, negative = inhibition in test [1] was -15%; in test [2] it was 22.5%. In test [3], the activity, negative = inhibition was -1.13%. In addition, the Potency in test [4] is greater than 20.6 µM.
In the same order, the values of `Nc1nnc(CSCc2ccc(F)cc2)s1` are 8.86%, -1.8%, -2.21% and greater than 20.6 µM.
In the same order, the values of `Cc1cc(C(F)(F)F)nn1CC(=O)NCC1CCCO1` (stereo unspecified) are 3.74%, -11%, 3.03% and greater than 20.6 µM.
The corresponding values for `CC(C)c1cc(NCCN2CCOCC2)n2c(nc3ccccc32)c1C#N` are -4.92%, 6.15%, 9.84% and greater than 20.6 µM.
Turning to `CCOC(=O)c1cc(C)n(-c2ccc(OC)c(OC)c2)c1C`, the figures for the activity change, negative = inhibition in test [1] and in test [2] were -17.8% and -1.46%, respectively. In test [3], the activity, negative = inhibition is -14.1%. The Potency in test [4] is greater than 20.6 µM.
Regarding `COC(=O)c1c(C)[nH]c(C(=O)OCc2ccc(F)cc2)c1C`, the activity change, negative = inhibition in test [1] was 14.7%; in test [2], 5.66%. The activity, negative = inhibition in test [3] was -8.92%. Moreover, the Potency in test [4] was greater than 20.6 µM.
The corresponding values for `Cc1ccccc1NC(=O)NCCc1nc2ccccc2[nH]1` are -3.68%, -10.3%, -7.53% and greater than 20.6 µM.
Take `CCOC(=O)C1(c2nc(N)cs2)COC(=O)C1` (stereo unspecified): the activity change, negative = inhibition in test [1] is 6.34%; in test [2] it was -1.85%. Also, the activity, negative = inhibition in test [3] is 2.25%. For the same compound, the Potency in test [4] was greater than 20.6 µM.
For the compound `COCc1cc(=O)[nH]c(Nc2nc3ccccc3o2)n1`, the activity change, negative = inhibition in test [1] is 20.9%; in test [2], -12.8%. Besides, the activity, negative = inhibition in test [3] was 1.07%. Besides, the Potency in test [4] was greater than 20.6 µM.
For `c1ccc2c(c1)nc(CN1CCOCC1)n1c3ccccc3nc21`, the activity change, negative = inhibition in test [1] and in test [2] was 25.2% in each case. Also, in test [3], the activity, negative = inhibition is 14.3%. Besides, in test [4], the Potency is greater than 20.6 µM.
Take `Cn1c(Cn2cnc(Cl)c2Cl)nc2ccccc21`: the results for the activity change, negative = inhibition in test [1] and in test [2] were 2.26% and -0.211%, respectively. The activity, negative = inhibition in test [3] was 7.94%. Besides, the Potency in test [4] was greater than 20.6 µM.
In the same order, the values of `CC1CN(C2CCN(C(=O)COc3ccccc3)CC2)CC(C)O1` (stereo unspecified) are -6.79%, -12.5%, -1.27% and greater than 20.6 µM.
The corresponding values for `Cc1cc(/C=N/n2cnnc2)c(C)n1-c1ccc2c(c1)OCO2` are 9.26%, -13%, -0.639% and greater than 20.6 µM.
Consider `O=C(c1nsnc1-c1ccccc1O)N1CCCCC1`, for which the results for the activity change, negative = inhibition in test [1] and in test [2] were 12.2% and 6.47%, respectively. For the same compound, the activity, negative = inhibition in test [3] is -2.4%. The Potency in test [4] was greater than 20.6 µM.
In the same order, the values of `CCCC1Cc2c(sc3nc(SC)nc(N)c23)CO1` (stereo unspecified) are -3.09%, -10.7%, -1.16% and greater than 20.6 µM.
The corresponding values for `c1ccc(-c2nnc3sc(Cc4cccs4)nn23)cc1` are -13.7%, -18.2%, 16.7% and greater than 20.6 µM.
As for `Cc1noc(COc2ccccc2OCC(O)CNC(C)(C)C)n1` (stereo unspecified), the activity change, negative = inhibition in test [1] is 4.01%; in test [2], -1.96%. In addition, in test [3], the activity, negative = inhibition is 1.99%. For the same compound, the Potency in test [4] is greater than 20.6 µM.
The corresponding values for `CCOC(=O)CSc1nc2ccccc2c(=O)n1C` are -12.5%, -11.5%, 1.58% and greater than 20.6 µM.
